B2AR arrestin: beta2AR (human) beta-arrestin recruitment activity. P07550. beta-arrestin recruitment to beta2AR, cell-based reporter. Potency, µM (highest dose often 46.1 µM), for the others: at the top dose activation, most hits filed as activators. actives 0.02% (n = 330,000). AID 492947;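 further: 0% = DMSO controls and full agonism = EC100 isoproterenol or metaproterenol; nearly all actives have a fitted effect of over 65% in size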
Gal4-VP16 FLuc: Gal4-VP16 reporter inhibition counter-screen. actives 3.5% (n = 310,000). Drosophila S2 Gal4-VP16 UAS-luciferase, luminescence, 20 h. Potency, µM (highest dose often 53.6 µM), inactives show at the highest dose activity, negative = inhibition, usual class: inhibitors;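 further: Gal4-VP16 expression switched on by copper sulfate through the metallothionein promoter; nearly all actives have a fitted effect of over 50% in size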
NPSR antag: blocks cAMP signaling of the human neuropeptide S receptor | CHO-NPSR cells, cAMP TR-FRET, antagonist mode | AID 1461 | actives 1% (n = 220,000) | Q6W5P4 | Potency, µM (highest dose often 38.3 µM), for inactives: at the top dose activity change, negative = inhibition, most hits filed as inhibitors; further: nearly all actives have a fitted effect of over 50% in size
RORg inh: blocks mouse ROR gamma transcriptional activity. P51450. Drosophila S2 Gal4-RORgamma UAS-luciferase reporter, 20 h. Potency, µM (top dose mostly 53.6 µM), without a hit: at the highest dose activity change, negative = inhibition, hits mostly inhibitors. actives 5.4% (n = 310,000); further: nearly all actives have a fitted effect of over 60% in size
Target sequence (P51450 whole entry, looked up, the tested form may be a part): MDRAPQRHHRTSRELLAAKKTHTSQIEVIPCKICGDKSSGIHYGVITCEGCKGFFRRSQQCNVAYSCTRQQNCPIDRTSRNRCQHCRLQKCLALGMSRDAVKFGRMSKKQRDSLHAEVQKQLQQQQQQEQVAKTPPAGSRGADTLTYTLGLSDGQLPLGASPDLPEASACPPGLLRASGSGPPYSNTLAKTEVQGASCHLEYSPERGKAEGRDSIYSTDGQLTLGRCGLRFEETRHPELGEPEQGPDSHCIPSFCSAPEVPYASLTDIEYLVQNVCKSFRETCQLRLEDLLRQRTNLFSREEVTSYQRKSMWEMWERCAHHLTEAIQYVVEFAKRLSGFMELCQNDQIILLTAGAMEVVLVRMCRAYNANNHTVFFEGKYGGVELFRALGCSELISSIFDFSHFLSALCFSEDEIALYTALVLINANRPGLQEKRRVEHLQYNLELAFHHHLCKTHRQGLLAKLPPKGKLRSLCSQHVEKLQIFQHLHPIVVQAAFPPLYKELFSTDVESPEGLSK
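Drosophila Schneider cells stably carrying a metallothionein-driven Gal4 DBD–ROR gamma fusion and a UAS-Photinus luciferase reporter were exposed to compound for 1 hr, then induced with copper sulfate (700 uM final) for 20 hr at ambient temperature before luminescence reading.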
* marks the source's active call; other numbers are inactive results; ! = not confirmed by another sample; [ ] = another dose, or the depositor's remark. Most compounds without a hit are left out; they make up all but 5.7% or so of the library. The call rests on the fitted dose curve; in most records, active means well fitted curve in the direction sought with a large enough effect; inconclusive means small, poorly fitted or top-dose-only effect, or another doubt; inactive means no such curve, though single readings can be large; an effect the other way counts as inactive or inconclusive. Unless noted, on the % scale 0 is the no-effect control and ±100 the full control effect; potency means the concentration at half of the fitted maximal effect.

Cn1c(Nc2ccc(F)cc2)nc2ccccc21 was read as B2AR arrestin 0%, Gal4-VP16 FLuc -16% and RORg inh 10%.
COc1ccc(C(=O)NC(=S)Nc2ccccc2[N+](=O)[O-])cc1OC was read as B2AR arrestin 0%, Gal4-VP16 FLuc 17%, NPSR antag -5% and RORg inh 7.1µM*.
`CC(=O)c1ccc(NC(=S)NC2CCCC(C)C2C)cc1` (centres undefined) gave B2AR arrestin 0%, Gal4-VP16 FLuc inconclusive, NPSR antag -39% and RORg inh 5µM*.
`CCCNc1nc(Cl)nc(NCc2cccnc2)n1` gave B2AR arrestin -1%, Gal4-VP16 FLuc 1%, NPSR antag -20% and RORg inh 20%.
For C=C(C)COc1ccc(-c2nc(N)nc(C)c2Oc2ccccc2OC)c(O)c1 the results were B2AR arrestin -1%, Gal4-VP16 FLuc -5%, NPSR antag -28%[46.1 µM] and RORg inh 23%.
CCOC(=O)c1cnc(-n2nc(C)cc2C)[nH]c1=O was read as B2AR arrestin 0%, Gal4-VP16 FLuc -27%, NPSR antag 5% and RORg inh 6.3µM*.
CCOC(=O)CCN1C(=O)[C@H]2[C@H]3[C@H](O)[C@H](O)C/C(=N/OC[C@@H](O)COCc4ccco4)[C@H]3CC[C@@H]2C1=O was read as Gal4-VP16 FLuc 4%[10 µM] and RORg inh 4%[10 µM].
For CC(C)C1COC(c2cccc3ccccc23)=N1 (centres undefined) the results were B2AR arrestin 0%, Gal4-VP16 FLuc inconclusive, NPSR antag -25% and RORg inh 20µM*.
`CS(=O)(=O)N1CCC2(CCCN(C(=O)Nc3cccc(C#N)c3)C2)CC1` gave Gal4-VP16 FLuc 4% and RORg inh 0%.
`Cc1csc(NC(=O)c2sccc2C)n1` gave B2AR arrestin -1%, Gal4-VP16 FLuc inconclusive and RORg inh -31%.
`O=Cc1cnc(N2CCCCC2)s1` gave B2AR arrestin 0%, Gal4-VP16 FLuc 4%, NPSR antag 7% and RORg inh 14%.
O=C(O)CCC(=O)N1N=C(c2ccc(Br)cc2)CC1c1cccc(Br)c1 (centres undefined) was read as B2AR arrestin -1%, Gal4-VP16 FLuc -4% and RORg inh 1%.
Screening O=C(Nc1nnc(-c2ccncc2)o1)c1cccc(N2C(=O)CCC2=O)c1 returned B2AR arrestin 0%, Gal4-VP16 FLuc 10%, NPSR antag 23% and RORg inh -26%.
Screening C/C(=N\Nc1ccc([N+](=O)[O-])cc1)c1ccc(N)cc1 returned B2AR arrestin 0%, Gal4-VP16 FLuc 3%, NPSR antag -27% and RORg inh 26%.
Cc1cccc(/C(N)=N/OC(=O)c2ccc3c(c2)OCO3)c1 was read as B2AR arrestin 0%, Gal4-VP16 FLuc inconclusive, NPSR antag -9%[46.1 µM] and RORg inh 10µM*.
`Cc1ncc([N+](=O)[O-])n1Cc1cccc(F)c1` gave B2AR arrestin 0%, Gal4-VP16 FLuc -4%, NPSR antag 1% and RORg inh 19%.
Screening CCCCC/C=C\C/C=C\C/C=C\C/C=C\CCCC(=O)O[C@@H](CO)COCCCCCCCCCCCCCCCC returned Gal4-VP16 FLuc -16% and RORg inh -4%.
For Cc1cc2ncn(CCOc3ccccc3)c2cc1C the results were B2AR arrestin 0%, Gal4-VP16 FLuc -30%, NPSR antag -19%[46.1 µM] and RORg inh 13µM*.
`Cc1cccc(OCC(=O)Nc2ccc(NC(=O)c3ccco3)cc2)c1` gave B2AR arrestin 0%, Gal4-VP16 FLuc 1% and RORg inh 12%.
Screening CCCCCC(=O)O[C@]1(C(C)=O)CC[C@H]2[C@@H]3CCC4=CC(=O)CC[C@]4(C)[C@H]3CC[C@@]21C returned B2AR arrestin -1%, Gal4-VP16 FLuc -23%, NPSR antag 10µM* and RORg inh inconclusive.
For COc1ccc(C2CC(c3cccs3)=NN2C(=S)Nc2ccccc2)cc1OC (centres undefined) the results were B2AR arrestin 0%, Gal4-VP16 FLuc 2%, NPSR antag 0% and RORg inh 19%.
Screening CN(C)NC(=S)Nc1cccc(C(F)(F)F)c1 returned B2AR arrestin 0%, Gal4-VP16 FLuc 5.6µM*, NPSR antag -23% and RORg inh 1µM*.
For O=C(CSc1nc2ccccc2c(=O)n1CCCN1CCOCC1)NCCc1ccccc1 the results were B2AR arrestin 0%.
Screening Cc1cc(Cl)ccc1NC(=S)NCCc1ccc(Cl)cc1 returned B2AR arrestin 5%, Gal4-VP16 FLuc 5µM* and RORg inh 6.3µM*.
Screening Cc1ccc(C(=O)c2coc3c2C(=O)C(=O)c2ccccc2-3)cc1 returned B2AR arrestin 0%, Gal4-VP16 FLuc inconclusive, NPSR antag inconclusive and RORg inh inconclusive.
For O=C(N/N=C/c1ccco1)c1cccc(N2CCCC2=O)c1 the results were B2AR arrestin -1%, Gal4-VP16 FLuc 1%, NPSR antag 13% and RORg inh inconclusive.
CCc1ccc(Nc2n[n+](-c3ccccc3)c(-c3cc(OC)c(OC)cc3Br)s2)cc1 was read as B2AR arrestin 0%, Gal4-VP16 FLuc -26% and RORg inh 10µM*.
For O=C1/C(=C/c2ccccc2Cl)SC(=S)N1CCCC(=O)N(CCO)c1ccccc1 the results were B2AR arrestin 0%, Gal4-VP16 FLuc inconclusive and RORg inh 2.2µM*.
For Oc1ccccc1Nc1nc(-c2ccccc2O)nc2ccccc12 the results were B2AR arrestin 0%, Gal4-VP16 FLuc -7% and RORg inh 0%.
Cc1ccc(C(=O)NC(=S)Nc2ccccc2C(F)(F)F)cc1C was read as B2AR arrestin -1%, Gal4-VP16 FLuc 13µM*, NPSR antag inconclusive and RORg inh 2.5µM*.
Screening OC(CNCc1ccccc1F)(c1ccc(F)cc1)c1ccc(F)cc1 returned B2AR arrestin 0%, Gal4-VP16 FLuc inconclusive, NPSR antag inconclusive and RORg inh 7.9µM*.
For CN(C)c1ccc(-c2nccc(NCc3ccccc3)n2)cc1 the results were Gal4-VP16 FLuc -10% and RORg inh -7%.
For CNc1ncc(Cc2ccccc2)s1 the results were B2AR arrestin 0%, Gal4-VP16 FLuc -18%, NPSR antag -1% and RORg inh 8.9µM*.
`Cc1cccc(/C(N)=N/OC(=O)c2cccnc2)c1` gave B2AR arrestin 0%, Gal4-VP16 FLuc inconclusive, NPSR antag 0% and RORg inh 8.9µM*.
Screening S=c1nc(C2CC2)n(-c2ccccc2)[nH]1 returned B2AR arrestin 0%, Gal4-VP16 FLuc inconclusive, NPSR antag 6% and RORg inh 7.9µM*.
CC(C)C(=O)N1CCN(c2ccccc2NC(=O)c2ccc(Br)o2)CC1 was read as B2AR arrestin -1%.
Cc1cc(C)nc(-n2nc(C)cc2NC(=O)CNC(C)c2ccccc2)n1 (centres undefined) was read as B2AR arrestin 0%, Gal4-VP16 FLuc -27%, NPSR antag -4%[46.1 µM] and RORg inh 1.6µM*.
Screening COc1cc(C(=O)O/N=C2\C=CC(=O)C=C2C)cc(OC)c1OC returned B2AR arrestin -1%, Gal4-VP16 FLuc 4µM*, NPSR antag 16% and RORg inh 7.1µM*.
For CC(C#N)(NC(=O)CN1CCN(S(=O)(=O)c2ccccc2C#N)CC1)C1CC1 (centres undefined) the results were B2AR arrestin -1%.
